Experimental findings from ChEMBL document CHEMBL3988442, “University of Dundee, Small-Polar-MMV Screening Library” (2021) are described below.

Each structure is given as a SMILES string. The whole screen tested about 48,000 compounds, of which about 13,000 (27%) showed an effect of 50% or more. This is one part of the list.

This assay deals with Wolbachia pipientis. The assay is described as follows: Anti-Wolbachia Cell-Based Screen. The format is functional. The arrangement: scale not given: in the data most compounds retested in dose-response had high values. As to conditions: 5 µM.
Regarding `CCN1C[C@H]2CCN(C(=O)NC3CCCC3)CC[C@H]2S1(=O)=O`, the “Percent Effect” value worked out at 7.84%. For `CS(=O)(=O)NCCCNc1ccc(C(F)(F)F)cc1C#N`, the “Percent Effect” value worked out at -7.983%. The same measure for `Cc1ccc(Sc2ccc(CN3CCC4(CC3)NCCNC4=O)o2)cc1`: -3.78%; for `CCNC(=O)c1ccoc1CN1c2ccccc2CC1C` (centres undefined): -6.269%; for `N[C@@H](Cc1ccccc1)c1nnc(S(=O)(=O)Cc2ccccc2)o1`: 107.1%. Under `CC(C)(C)OC(=O)N1CSC[C@@H]1C(=O)NCc1ccc(C#N)cc1` stands -6.965%; under `CC1=Nc2c(c(=O)[nH]n2C2CCCC2)C(c2cccc(O)c2)S1` (centres undefined), 4.051%; under `CN(C(=O)c1ccc(-n2ncc(C#N)c2N)cc1)C1CCCC1`, 106.6%. Under `O=C(O)[C@H]1OCC(=O)N(Cc2cccc(F)c2)[C@@H]1c1ccc(Cl)cc1` stands 104.6%. On to `CN1CCOC(CNCc2csc(C3CCCC3)n2)C1` (centres undefined), for which the “Percent Effect” value amounted to 96.75%. The same measure for `Fc1ccc(-c2nnc(CN3CCCC3Cn3cccn3)o2)cc1` (centres undefined): 88.78%; for `CN(Cc1nnc(-c2ccco2)o1)C1CCCN(c2cccnn2)C1` (centres undefined): 5.287%; for `NC(=O)C1CCN(Cc2cc3c(cc2Br)OCCO3)C1` (centres undefined): 0.4913%. Under `O=C(Nc1ccc2c(c1)OCO2)N1CCN(CCn2cccn2)CC1` stands 14.77%. On to `Cl.Cn1nc(C2CCCN(Cc3ccccc3)C2)c2nccnc21` (centres undefined), for which the “Percent Effect” value was determined as 128.3%. The same measure for `COc1cccc(N2CCN(C(=O)CO)CC2=O)c1`: 5.099%. Under `O=C(c1ccc(-n2ccnc2)cc1)N1CCCC(n2ccnc2)C1` (centres undefined) stands 120.2%; under `Cn1ccnc1CCNS(=O)(=O)c1cccnc1`, 3.045%; under `CCOCC1CN(C(=O)N(C)C)Cc2nn(C)cc21` (centres undefined), -8.201%. For `CCCN1CCN(C(=O)c2cccc3cccnc23)[C@H]2CS(=O)(=O)C[C@H]21`, the “Percent Effect” value is -6.939%.

As to `CN(Cc1ccco1)C(=O)CN1CCCC(Cn2cncn2)C1` (centres undefined), the “Percent Effect” value is reported as 5.962%. In the case of `Cc1cc(C)n2c(CCCNS(=O)(=O)c3cccs3)nnc2n1`, the “Percent Effect” value was 99.96%. The same measure for `CN(C)CC1CN(Cc2coc(-c3cccs3)n2)CCO1` (centres undefined): -7.744%.

As for `COCCN1C(=O)CO[C@H]2CN(Cc3c[nH]nc3-c3ccccc3)C[C@@H]21`, the “Percent Effect” value is given as -12.21%. Take `Cc1cc(CC(C)NC(=O)COc2ccc(F)cc2F)[nH]n1` (centres undefined): the “Percent Effect” value is 17.04%. The same measure for `c1ccc(SCCN2CCCC(Cn3ccnc3)C2)cc1` (centres undefined): -2.811%. Under `CCc1ccc(C2CCCN2C(=O)CNC(=O)CCC(C)C)o1` (centres undefined) stands 9.018%. The same measure for `NC(=O)C1CCN(Cn2nc(-c3ccc(F)cc3)oc2=O)CC1`: -1.438%; for `CC(C)NC(=O)N1CCN(CCn2cccn2)c2ncccc2C1.O=C(O)C(F)(F)F`: 105%. As to `CCN1C[C@@H]2CN(C(=O)c3cccn3C)C[C@@H]2C1=O`, the “Percent Effect” value is -32.3%. With `C=C(C)CN(CC)Cc1nc(C2CC2)no1`, the “Percent Effect” value is given as 1.764%.

Consider `COC(=O)C(C)(C)NC(=O)C1CC(=O)N(C2CC2)C1` (centres undefined), for which the “Percent Effect” value is 103.7%. As to `NC(=O)C1CN(C(=O)Nc2ccccc2-c2cccs2)CCO1` (centres undefined), the “Percent Effect” value is -5.73%. For `O=C(NCC1CC1)c1cc2c(s1)CCN2C(=O)c1ccc(F)cc1`, the “Percent Effect” value is 95.26%. The same measure for `CCNC(=O)N1C[C@@H]2OCC(=O)N(Cc3cccnc3)[C@@H]2C1`: -2.175%; for `Cc1cc(-c2nccs2)nc(C2CCN(Cc3cccs3)CC2)n1`: 113.5%. `Cc1c(C(C)NC2CCN(C(C)C)CC2)cnn1-c1ccc(F)cc1F` (centres undefined): the “Percent Effect” value was -0.2198%. The same measure for `CC(O)CN1CC(C)(C)CN(C(=O)CCc2ccccc2)CC1=O` (centres undefined): 108.2%; for `CCCN1CC(C(=O)Nc2ccccn2)CC1=O` (centres undefined): -15.01%.

For `Cn1cc(C2CCCN2C(=O)CCCOc2ccc(F)cc2F)cn1` (centres undefined), the “Percent Effect” value is 6.494%.

As for `O=C(C1CN(CC2CC2)CC12CCOCC2)N1CCOCC1.O=C(O)C(F)(F)F` (centres undefined), the “Percent Effect” value was found to be 0.7969%. `CCCn1ccnc1SCCNS(=O)(=O)c1ccccc1`: the “Percent Effect” value was 8.595%. For the compound `COc1ccc(-c2n[nH]c(C)c2CC(=O)NCCN2CCOCC2)cc1`, the “Percent Effect” value was found to be 95.82%. As for `COc1ccc(Cl)cc1-c1cc(NC(=O)C2CNC(=O)N2)[nH]n1` (centres undefined), the “Percent Effect” value is listed as 7.586%. Regarding `O=C(CCN1C(=O)CCC1=O)Nc1ccc(Cl)cc1`, the “Percent Effect” value is listed as 9.29%. Regarding `Cc1ccc(S(=O)(=O)N2CCOCC2C#N)cc1Br` (centres undefined), the “Percent Effect” value is listed as -3.449%. Regarding `COC(=O)C(CNC(=O)Nc1nncs1)Cc1ccc(O)cc1` (centres undefined), the “Percent Effect” value is listed as -7.051%. Under `Cc1cc(C2CCCN(Cc3ncc(C)o3)C2)n[nH]1` (centres undefined) stands -4.273%; under `COCCN(C)c1ccc(NCc2cccnc2)nc1`, -2.901%. The same measure for `Cc1cnc(C(=O)N2CCCN(Cc3csc(C)n3)CC2)cn1`: 7.438%. Turning to `CNc1cccc(C2CCCN(C(=O)c3ccn(C)n3)C2)n1` (centres undefined), the “Percent Effect” value amounted to 117.7%. On to `Cn1ccnc1SCCNc1ccnc(C(F)(F)F)n1`, for which the “Percent Effect” value is 2.447%. Take `O=C(N[C@@H]1CN(Cc2ccccc2)C[C@@H]2CCCO[C@@H]21)C1CC1.O=C(O)C(F)(F)F`: the “Percent Effect” value was -2.249%. On to `Cc1cccc(OCCC(=O)N(C)CC(C)C#N)c1C` (centres undefined), for which the “Percent Effect” value is recorded as 20.16%. The same measure for `Cc1cccc(-c2ccc(C(=O)NCCN(C)C3CC3)c(=O)[nH]2)c1`: -2.901%; for `Cc1c(CN2CC[C@@H](N3CCC(O)CC3)[C@H](O)C2)[nH]c2ccc(F)cc12`: 105.6%; for `NC(=O)CN1C(=O)CO[C@H]2CN(Cc3ccc(C(F)(F)F)cc3)C[C@H]21`: -2.639%. For the compound `Cc1cnc(CN2CCCC(c3cc(C(N)=O)[nH]n3)C2)o1` (centres undefined), the “Percent Effect” value is 1.908%. For the compound `CC(C)N1CC(c2ncc(-c3ccc4c(c3)OCCO4)[nH]2)CC1=O` (centres undefined), the “Percent Effect” value is 5.292%. As for `O=C(O)C(F)(F)F.O=S(=O)(c1cccs1)N1CCCn2cnc(CN3CCCC3)c2C1`, the “Percent Effect” value is given as -2.227%. Take `CCn1nc(C)c(CN(Cc2ccccn2)Cc2ccccc2Cl)c1C`: the “Percent Effect” value is 105.5%. With `Cc1cnc(CNCc2cnc(-c3ccccc3C)s2)cn1`, the “Percent Effect” value is recorded as 2.85%. Under `CN(C)C(=O)N1CCO[C@@H]2CC(COCc3cccnc3)C[C@H]21.O=C(O)C(F)(F)F` (some centres undefined) stands 103.1%; under `CCc1nc(C)c([C@H]2CN(C)C[C@@H]2C(=O)Nc2cccc3cn[nH]c23)[nH]1`, -9.056%. As to `Cc1cc(N(C)C)nc(C2CCCN2)n1.Cl.Cl` (centres undefined), the “Percent Effect” value is recorded as 137.4%. On to `O=C(c1ccccc1C(F)(F)F)N1CC[C@@H](N2CCC(O)CC2)[C@H](O)C1`, for which the “Percent Effect” value is listed as -4.117%. `CCn1c(C2CCCN(Cc3cc(OC)cc(OC)c3)C2)nn(C)c1=O` (centres undefined): the “Percent Effect” value is -1.28%.

For `c1cc(-c2cn3nccc3nc2C2CCCCC2)nc(N2CCCC2)n1`, the “Percent Effect” value came out at 96.94%. Under `Cc1n[nH]c(C)c1CNc1nc(-c2ccco2)nc2c1CCNCC2` stands 0.9084%; under `CN(C)S(=O)(=O)N1CCN(C(=O)c2ccc3ccn(C)c3c2)CC1`, 5.412%; under `Cc1ccc(OCCCNC(=O)Cc2nc3ncccn3n2)cc1`, -3.394%. Take `COc1ccc2c(c1)nc1n2[C@@H](CNC(=O)c2cccnc2)COC1`: the “Percent Effect” value was -6.986%.

Turning to `O=C(NCC1CC1)C1CN(C(=O)c2ccco2)CC12CCOCC2` (centres undefined), the “Percent Effect” value came to -3.478%. For the compound `O=C1N(CCC2CCCCC2)CCCC1(O)CNCCc1ccccc1` (centres undefined), the “Percent Effect” value is 4.403%.

Regarding `O=C(O)C(F)(F)F.c1coc(CN2CCC3(CCOCC3COCC3CC3)CC2)c1` (centres undefined), the “Percent Effect” value is recorded as -46.4%. Under `CN(C)C(=O)CN1CCC2(CC1)COC2` stands -28.68%; under `Cc1cc(CN(C)C(=O)c2cccc(N3CCCC3=O)c2)no1`, 3.879%; under `Cc1cccc(N2CCC3(CCN(Cc4ccccn4)CC3)CC2)n1.O=C(O)C(F)(F)F.O=C(O)C(F)(F)F`, 8.022%.

In the case of `c1cnc(-c2nc(CN3CCOC(Cn4cncn4)C3)cs2)nc1` (centres undefined), the “Percent Effect” value was found to be 0%. The same measure for `CC(C)(C(=O)NCCCc1nc2ccccc2[nH]1)n1cc(Cl)cn1`: -7.293%; for `O=C1NC2(CCN(C(=O)Cc3ccsc3)CC2)CC1c1ccccc1` (centres undefined): 6.926%; for `CCN(CC(=O)N(C)C)C(=O)C(C)(C)c1ccc2c(c1)OCCO2`: -3.526%.

In the case of `Cc1ccc(S(C)(=O)=O)cc1C(=O)NS(=O)(=O)c1cccs1`, the “Percent Effect” value is 20%.

On to `CC(C)C(NC(=O)NCc1cccnc1N(C)C)c1cccs1` (centres undefined), for which the “Percent Effect” value worked out at 97.46%.

With `Cc1nc(-c2ccsc2)ccc1C(=O)NCCC1CCCO1` (centres undefined), the “Percent Effect” value is on record as -16.18%. Under `CCCc1cc(N2CCC(NCC3(O)CCN(C)CC3)CC2)nc(C)n1` stands -6.496%.

Regarding `O=C(NCCc1nnc[nH]1)Nc1cccc(SC(F)F)c1`, the “Percent Effect” value turned out to be -17.31%. Regarding `CCC(NCc1ccccc1C)c1ccccc1OCC(=O)NC` (centres undefined), the “Percent Effect” value is on record as -1.01%. For the compound `Cc1nnc(-c2cccc(C#N)c2)n1C1CCN(C(C)C)C1=O` (centres undefined), the “Percent Effect” value was 107.2%. For the compound `CO[C@@H]1CCN(Cc2c(C)noc2C)[C@@H]2CN(Cc3ccco3)C[C@@H]21.O=C(O)C(F)(F)F.O=C(O)C(F)(F)F`, the “Percent Effect” value came out at 102.8%.

Take `Cc1n[nH]c(C)c1CCC(=O)NC1CCCN(c2ccccc2F)C1` (centres undefined): the “Percent Effect” value turned out to be -4.293%.

For the compound `Cn1cc(CN2CC[C@H]3OCC[C@@H](C(=O)N4CCCCO4)[C@@H]3C2)cn1`, the “Percent Effect” value was 16.39%. With `O=C(NCc1cc[nH]n1)N1CCCCC(N2CCCC2)C1` (centres undefined), the “Percent Effect” value amounted to 0.854%. The same measure for `CN(CCc1cccs1)C1CCCN(Cc2noc(C3CC3)n2)C1` (centres undefined): -17.24%; for `Cc1nnc(NC(=O)CN2CCc3nn(C(C)C)c(=O)cc3C2)s1`: 104%. Under `Cc1cc(CN2CCN(C(=O)NCc3ccc(C)s3)CC2)no1` stands 0.1424%; under `Cc1ccc(C)c(NC(=O)Nc2c[nH]c(=O)[nH]c2=O)c1`, -8.651%. The same measure for `CCC1CN(C(=O)COc2ccc(C(=O)NC3CC3)cc2)CCO1` (centres undefined): -23.61%; for `Cn1cnc(S(=O)(=O)N2C[C@@H]3CC[C@H](C2)N(Cc2cscn2)C3=O)c1`: -55.67%.
